Reference: PubChem BioAssay
Calls of active or inactive are those of the source.

Columns and labels:
[1] = test system: Wnt5a (protein binding on small-molecule microarray); assay: small molecules binding Wnt5a protein – biophysical, small-molecule microarray, 635/667 nm fluorescence, primary screen (AID 1142); details: 635 nm fluorescence, higher = more signal;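 also: fluorescence read at 667 nm with signal to noise per printed feature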
[2] = ATP-based viability of Huh7 replicon cells – cell-based, CellTiter-Glo luminescence, basal, 48 h, cytotoxicity control for HCV replication inhibitor project, primary screen (AID 1143); details: higher = more signal, called active from +8 up or from −8 down;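 also: Huh7 hepatoma cells carrying a hepatitis C replication reporter with no stimulus; test concentration not given here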
[3] = basal CRE-LacZ reporter activity in PC12 – cell-based, unstimulated, primary screen (AID 1145); details: no forskolin, luminescence, 4.5 h, higher = more signal, called active from +8 up or from −8 down
[4] = forskolin-driven CRE-LacZ activity in PC12 – cell-based, CRE-LacZ reporter, forskolin-stimulated, primary screen (AID 1146); details: luminescence, 4.5 h, higher = more signal, called active from +8 up or from −8 down;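 also: PC12 cells with 6xCRE LacZ reporter stimulated by forskolin 10 µM; beta-galactosidase reporter signal reflecting CREB driven transcription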
[5] = target: Streptavidin (Streptomyces avidinii) (UniProt P22629); assay: compounds binding control protein streptavidin – biophysical, small-molecule microarray, 635/667 nm fluorescence, artefact control for SMM compound annotation, primary screen (AID 1147); details: higher = more signal;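 also: signal reflects streptavidin binding to arrayed compounds as a control protein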
Streptavidin (Streptomyces avidinii), sequence (P22629 whole entry, looked up): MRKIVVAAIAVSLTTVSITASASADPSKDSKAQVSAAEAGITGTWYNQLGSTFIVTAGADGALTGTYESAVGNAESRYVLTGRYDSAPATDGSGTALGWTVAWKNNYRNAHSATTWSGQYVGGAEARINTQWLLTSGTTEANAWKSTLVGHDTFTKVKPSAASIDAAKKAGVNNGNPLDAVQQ

[6] = probe aInhba binding on compound microarray – biochemical, small-molecule microarray, 635/667 nm fluorescence, primary screen (AID 1148); details: higher = more signal;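 also: score merges 667nm spot fluorescence with signal-to-noise for antibody binding to printed compounds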
[7] = target: Torsin-1A (Homo sapiens) (UniProt O14656); assay: TOR1A wild-type binding on microarray – cell lysate, small-molecule microarray, lysate, 635/667 nm, primary screen (AID 1149); details: COS7 hTOR1A-WT lysate, 635 nm fluorescence, higher = more signal
Torsin-1A (Homo sapiens), sequence (O14656 whole entry, looked up): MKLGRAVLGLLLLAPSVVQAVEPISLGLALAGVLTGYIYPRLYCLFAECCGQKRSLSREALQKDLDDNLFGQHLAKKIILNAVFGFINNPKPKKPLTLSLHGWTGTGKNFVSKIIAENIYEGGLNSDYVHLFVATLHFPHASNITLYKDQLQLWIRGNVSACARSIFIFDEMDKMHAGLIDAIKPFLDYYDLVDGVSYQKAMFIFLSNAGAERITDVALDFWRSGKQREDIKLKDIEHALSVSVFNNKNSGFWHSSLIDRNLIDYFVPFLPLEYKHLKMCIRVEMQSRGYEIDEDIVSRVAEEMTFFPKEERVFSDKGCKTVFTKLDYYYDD

[8] = target: Torsin-1A (Homo sapiens) (UniProt O14656); assay: torsin A mutant lysate binding on microarrays – cell lysate, small-molecule microarray, COS7 lysate, 635/667 nm fluorescence, primary screen (AID 1150); details: COS7 hTOR1A mutant lysate, 635 nm fluorescence, higher = more signal;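 also: score pools 667 nm emission and signal to noise measuring lysate protein binding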
[9] = test system: Sonic hedgehog protein (Shh); assay: Sonic hedgehog microarray binding compounds – biochemical, small-molecule microarray, 635/667 nm fluorescence, primary screen (AID 1151); details: 635 nm fluorescence, higher = more signal;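 also: Shh protein binding to compounds spotted on small-molecule microarray slides; score combines spot fluorescence intensity with signal-to-noise across triplicate slides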

Compound | composite z-score [1] | z-score [2] | z-score [3] | z-score [4] | composite z-score [5] | composite z-score [6] | composite z-score [7] | composite z-score [8] | composite z-score [9]
CO[C@H]1COC(=O)[C@@H](C)NC(=O)CC=C[C@@H](C)[C@H](OC)COC(=O)CC=C[C@@H]1C | 0.0227 | -2.38 (inactive) | -0.747 (inactive) | -1.2 (inactive) | 0.0569 | -0.39 | 1.45 | 1.69 | 2.21
O=C1OCCC=C[C@H]2OC34C=CCN(Cc5ccccc5)C(=O)[C@H]3N(CCO)C(=O)[C@@H]4C12 (some centres undefined) | -0.17 | -4.38 (inactive) | -0.899 (inactive) | -0.894 (inactive) | -0.88 | -0.285 | -0.42 | -0.261 | -0.127
C=CCC(OC(C)=O)[C@@H]1[C@@H](N(Cc2cc3ccccc3o2)C(=O)c2ccc(C)cc2)c2cc(OCCCO)ccc2N1C(=O)c1ccc2ccccc2n1 (some centres undefined) | -0.0502 | -0.17 (inactive) | 5.44 (inactive) | -0.273 (inactive) | 0.184 | -0.0266 | 0.369 | -0.368 | 0.609
COc1ccc(-c2ccccc2[C@@H]2N[C@H](C(=O)O)CC[C@H]2C)cc1 | -0.053 | -1.45 (inactive) | 1.01 (inactive) | -0.902 (inactive) | 0.376 | -0.109 | 0.69 | 0.272 | 0.289
C[C@@H]1CC[C@H]2C(=O)N3[C@@H](CC[C@@H](C)[C@@H]3c3cccc(N4CCOCC4)c3)C(=O)N2[C@H]1c1cccc(Br)c1 | 0.205 | -0.167 (inactive) | 4.71 (inactive) | -0.902 (inactive) | 0.63 | 0.0561 | 0.472 | 0.418 | 0.994
C=CCC(OC(C)=O)[C@@H]1[C@@H](N(Cc2cc3ccccc3o2)C(=O)Cc2ccc(F)cc2)c2cc(OCCCO)ccc2N1C(=O)c1ccc(-c2ccccc2)cc1 (some centres undefined) | -0.125 | 0.15 (inactive) | 0.787 (inactive) | -0.775 (inactive) | -0.117 | -0.0313 | -0.583 | -0.159 | 0.0351
C=CCNC(=O)[C@@H]1[C@H]2C(=O)O[C@H](c3ccccc3)[C@H](c3ccccc3)N2[C@H](c2ccc(OCCO)cc2)[C@@]12C(=O)N(C(=O)OCCOC)c1ccc(C#CC3(O)CCCCCC3)cc12 | 0.281 | -6.19 (inactive) | -0.87 (inactive) | -1.59 (inactive) | 0.788 | 0.167 | 0.42 | 0.469 | 1.1
CO[C@@H]1COC(=O)[C@H](C)NC(=O)CC=C[C@@H](C)[C@H](OC)COC(=O)[C@H](C)NC(=O)CC=C[C@H]1C | 0.151 | -0.164 (inactive) | -0.205 (inactive) | -0.759 (inactive) | 1.17 | 0.0659 | 0.678 | -0.0045 | 0.622
COCCOC(=O)N1C(=O)[C@@]2(c3cc(C#CCC(C(=O)OC)C(=O)OC)ccc31)[C@H](C(=O)N1CCN(c3ncccn3)CC1)[C@H]1C(=O)O[C@H](c3ccccc3)[C@H](c3ccccc3)N1[C@@H]2c1ccc(O)cc1 | 0.117 | -3.81 (inactive) | -0.671 (inactive) | -0.784 (inactive) | 0.043 | 0.0386 | 0.143 | 0.731 | 1.38
CO[C@H]1COC(=O)[C@@H](C)COC(=O)[C@H](Cc2ccccc2)NC(=O)CC=C[C@H]1C | -0.0116 | -0.317 (inactive) | 0.432 (inactive) | -0.968 (inactive) | -0.666 | -0.0889 | 0.268 | 0.0916 | 1.85
C=CC[C@]1(C(=O)OC)N=C(c2ccc(OCCCO)cc2)O[C@H]1c1ccccc1CN=[N+]=[N-] | 0.832 | -3.72 (inactive) | 5.1 (inactive) | -0.911 (inactive) | -1.12 | 0.0232 | 0.101 | -0.0021 | 0.0034
C=C(CCCC)C(=O)CC[C@@H](OC(=O)c1cccnc1)c1cccc(OCCO)c1 | 0.38 | -1.85 (inactive) | 17.7 (active) | -0.315 (inactive) | -0.0743 | -0.0762 | 1.08 | 0.0906 | 1.17
C=CC[C@@]12N=C(c3ccc(OCCCO)cc3)O[C@@H]1c1ccccc1CN(Cc1ccccc1)C2=O | 0.509 | -4.89 (inactive) | 2.16 (inactive) | -2.5 (inactive) | -0.0929 | 0.174 | 0.376 | 0.294 | 1.91
C=CCN1C(=O)[C@@]2(O[C@@H](CCn3cc([C@H](O)c4ccccc4)nn3)[C@H]([Si](C)(C)c3ccc(OC)cc3)[C@H]2C)c2cc(N3CCOC3=O)ccc21 | -0.0882 | -6.15 (inactive) | 8.19 (active) | -1.73 (inactive) | -0.349 | -0.157 | 0.0712 | 0.557 | 0.185
C[C@H]1NC(=O)[C@@H](C)NC(=O)[C@@]23C(=O)N[C@@H](Cc4ccccc4)C2[C@H](C)[C@@]2(C)O[C@H]2C3/C=C/C/C=C\CNC1=O (some centres undefined) | 0.0845 | -0.333 (inactive) | 3.4 (inactive) | -1.32 (inactive) | -0.594 | -0.128 | 0.153 | -0.354 | 0.651
COCCOC(=O)N1C(=O)[C@@]2(c3cc(C#CCNC(N)=O)ccc31)[C@H](c1ccc(OCCO)cc1)N1[C@H](c3ccccc3)[C@H](c3ccccc3)OC(=O)[C@H]1[C@@H]2C(=O)Nc1nc2ccccc2s1 | 0.483 | -1.6 (inactive) | 0.627 (inactive) | -1.2 (inactive) | 0.422 | -0.224 | 0.72 | 0.471 | 1.6

Compound | composite z-score [1] | z-score [2] | z-score [3] | z-score [4] | composite z-score [5] | composite z-score [6] | composite z-score [7] | composite z-score [8] | composite z-score [9]
C[C@H]1COC(=O)[C@H](Cc2ccccc2)NC(=O)[C@@H](C)COC(=O)[C@H](Cc2ccccc2)NC1=O | 0.226 | -2.12 (inactive) | 2.52 (inactive) | -0.837 (inactive) | 1.65 | -0.0523 | 1.18 | 0.654 | 1.13
O=C(NCC(O)CO)[C@]1(Cc2ccccc2)N=C(c2ccc(OCCCO)cc2)O[C@@H]1c1ccccc1 (some centres undefined) | 0.454 | -3.91 (inactive) | 0.171 (inactive) | -1.08 (inactive) | 1.38 | 0.633 | 0.379 | 1.81 | -0.617
C=CC[C@@]1(C(=O)N2CCOCC2)N=C(c2ccc(OCCCO)cc2)O[C@@H]1c1ccccc1 | -0.0454 | -1.33 (inactive) | 0.437 (inactive) | -0.354 (inactive) | -0.0392 | -0.151 | 0.0827 | 1.2 | -0.571
COc1cccc([C@@H]2[C@@H](C)CC[C@H]3C(=O)N(C)[C@@H](C(C)C)C(=O)N23)c1 | 0.0537 | -0.205 (inactive) | 2.9 (inactive) | -0.762 (inactive) | 0.398 | -0.0523 | 0.798 | 0.101 | 0.39
CC(C)[Si](OCCCNS(=O)(=O)c1ccc(Br)cc1)(C(C)C)C(C)C | 0.0488 | -5.53 (inactive) | -0.752 (inactive) | -0.4 (inactive) | 0.623 | 0.0161 | 0.923 | 0.31 | 0.72
C=CCc1cccc([C@H]2N[C@H](C(=O)O)CC[C@@H]2C)c1 | 0.023 | 0.0815 (inactive) | 1.46 (inactive) | -0.675 (inactive) | -0.0599 | -0.101 | 0.352 | 0.122 | 1.54
C[C@@H]1C=CCC(=O)OC[C@H]2O[C@@H](C=C[C@@H]2O)[C@H](C)C=CCC(=O)OC[C@H]2O[C@H]1C=C[C@@H]2O | 0.375 | -5.78 (inactive) | 0.247 (inactive) | -0.724 (inactive) | 0.412 | 0.357 | 0.997 | 0.515 | 2.24
[N-]=[N+]=Nc1ccccc1C[C@@]1(C(=O)N2CCOCC2)N=C(c2ccc(OCCCO)cc2)O[C@@H]1c1ccccc1N=[N+]=[N-] | 0.372 | -5.17 (inactive) | 2.75 (inactive) | -1.37 (inactive) | 0.955 | 0.0982 | 0.644 | 0.407 | 0.174
CO[C@H]1COC(=O)CC=C[C@H](C)COC(=O)[C@@H](OCc2ccccc2)C=C[C@@H]1C | -0.192 | -4.32 (inactive) | 0.252 (inactive) | -1.2 (inactive) | 0.846 | -0.29 | 2.67 | 2.29 | 2.06
C=CCN(C(=O)C1N(c2ccc(CCO)cc2)C(=O)C2C(C(=O)O)C3C=CC21O3)C(C)(C)C (centres undefined) | -0.505 | -1.93 (inactive) | -0.623 (inactive) | -0.819 (inactive) | -2.01 | -0.227 | -3.07 | -1.77 | -1.34
C=CCNC(=O)[C@H]1[C@@H]2C(=O)O[C@@H](c3ccccc3)[C@@H](c3ccccc3)N2[C@@H](c2ccccc2OCCO)[C@]12C(=O)N(C(=O)OCCOC)c1ccc(C#CCC(C(=O)OC)C(=O)OC)cc12 | 0.302 | -3.84 (inactive) | 0.775 (inactive) | 0.105 (inactive) | -0.204 | 0.225 | 0.825 | 0.946 | 1.81
CCN1C(C)=C(C(=O)OC)[C@@H](c2ccccc2)N2C(=O)[C@](O)(C(=O)OC)[C@@H](c3ccccc3)C(C(=O)c3ccccc3)=C12 | 0.271 | -1.49 (inactive) | 1.55 (inactive) | 0.214 (inactive) | 0.0306 | -0.0552 | 0.5 | 0.269 | 0.473
CC(C)N1CC=CC23O[C@@H]4/C=C\CCCOC(=O)C4[C@H]2C(=O)N(CCO)[C@@H]3C1=O (some centres undefined) | -0.0732 | -1.04 (inactive) | -0.358 (inactive) | -0.457 (inactive) | -0.0353 | -0.0695 | -0.373 | -0.582 | 0.289
O=C1OCC=C[C@H]2OC34C=CCN(Cc5ccccc5)C(=O)[C@H]3N(CCCCCO)C(=O)[C@@H]4[C@@H]12 (some centres undefined) | -0.341 | -2.93 (inactive) | -0.354 (inactive) | -0.679 (inactive) | -1.62 | 0.0282 | -0.391 | -0.605 | -1.09
CCOC(=O)C[C@H]1[C@H](OC(=O)c2cc3ccccc3oc2=O)[C@@H](NC(=O)c2ccc3ccccc3c2)c2cc(OCCCO)ccc2N1C(=O)c1ccc2ccccc2n1 | 0.338 | -0.574 (inactive) | 9.89 (active) | -2.03 (inactive) | 0.895 | 0.0497 | 0.419 | 0.268 | 0.43
